Experimental data from PubChem BioAssay (Tox21).
Values joined by “and” are separate entries in the source; they are usually repeats but may differ in a detail not shown here. Equal values may be shown once. Active and inactive are the calls of the source. Entries that show only a call come without a potency. Unless noted, calls follow the shape of the dose curve; as a rule, active = well fitted curve in the direction sought with a large enough effect in the repeat runs; inconclusive = weak or mixed curves; inactive = no such curve, though single readings can be large; an effect the other way counts as inactive or inconclusive.

Experiments:
[1] = qHTS assay to identify small molecule antagonists of the glucocorticoid receptor (GR) signaling pathway - cell viability counter screen (AID 720693); also: nearly all actives have a fitted effect of over 55% in size; also: potency is read from the fitted curve at half-maximal effect
[2] = qHTS assay for identifying genotoxic compounds that show differential cytotoxicity against isogenic chicken DT40 cell lines with known DNA damage response pathways - Rev3 mutant cell line (AID 743014); also: nearly all actives have a fitted effect of over 55% in size; also: potency is read from the fitted curve at half-maximal effect
[3] = qHTS assay for identifying genotoxic compounds that show differential cytotoxicity against isogenic chicken DT40 cell lines with known DNA damage response pathways - Rad54/Ku70 mutant cell line (AID 743015); also: nearly all actives have a fitted effect of over 60% in size; also: potency is read from the fitted curve at half-maximal effect
[4] = qHTS assay to identify small molecule antagonists of the androgen receptor (AR) signaling pathway - cell viability counter screen (AID 743033; also: nearly all actives have a fitted effect of over 45% in size)
[5] = target: Androgen receptor (Homo sapiens) (UniProt P10275); assay: qHTS assay to identify small molecule agonists of the androgen receptor (AR) signaling pathway (AID 743036; active = well fitted activation curve with a large enough effect in the signal ratio in the repeat runs, with a control signal flat, not every such curve was filed as active; inconclusive = weak or mixed curves, or effect the other way; inactive = no such curve, though single readings can be large or run the other way; the % refers to the signal ratio)
Procedure, shortened: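 Reporter line: GeneBLAzer AR-UAS-bla-GripTite (HEK293). Steps: plate cells, 4 h rest, add compounds, 16 h at 37C, add LiveBLAzer B/G substrate, 2 h at RT, read fluorescence.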

[6] = target: Androgen receptor (Homo sapiens) (UniProt P10275); assay: qHTS assay to identify small molecule agonists of the androgen receptor (AR) signaling pathway using the MDA cell line (AID 743040; also: nearly all actives have a fitted effect of over 20% in size)
Procedure, shortened: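 Human breast carcinoma MDA-kb2 reporter cells (MMTV-luc, AR/GR elements) were treated for 16 h at 37C in 0% CO2 following a 5 h settling period. Signal was quantified by ONE-Glo luminescence.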

[7] = qHTS assay to identify small molecule antagonists of the androgen receptor (AR) signaling pathway using the MDA cell line - cell viability counter screen (AID 743041; also: nearly all actives have a fitted effect of over 45% in size)
Procedure, shortened: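 Same-well cytotoxicity was assessed by CellTiter-Fluor in MDA-kb2 AR-luc cells after 16 h of compound treatment under R1881 agonism.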

[8] = target: Androgen receptor (Homo sapiens) (UniProt P10275); assay: qHTS assay to identify small molecule antagonists of the androgen receptor (AR) signaling pathway using the MDA cell line (AID 743042; also: nearly all actives have a fitted effect of over 55% in size)
Procedure, shortened: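 MDA-kb2 breast carcinoma cells carrying MMTV-luciferase (AR/GR responsive) were co-treated with compounds and the agonist R1881 for 16 h at 37C. Inhibition read as ONE-Glo luminescence; CellTiter-Fluor fluorescence measured in parallel for cytotoxicity.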

[9] = qHTS assay to identify small molecule antagonists of the thyroid receptor (TR) signaling pathway - cell viability counter screen (AID 743064); also: nearly all actives have a fitted effect of over 50% in size; also: potency is read from the fitted curve at half-maximal effect
Procedure, shortened: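 Plate GH3.TRE-Luc cells; incubate 4 h at 37 °C; add compound, then T3 to 1 nM final; incubate 23.5 h; add CellTiter-Fluor; incubate 30 min at 37 °C, 5% CO2; read fluorescence.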

[10] = test system: thyroid hormone receptor (rat, GH3 cells); assay: qHTS assay to identify small molecule agonists of the thyroid receptor (TR) signaling pathway (AID 743066; calls by dose curve)
[11] = target: Estrogen receptor (Homo sapiens) (UniProt P03372); assay: qHTS assay to identify small molecule antagonists of the estrogen receptor alpha (ER-alpha) signaling pathway (AID 743069; active = well fitted curve in the direction sought with a large enough effect in the signal ratio in the repeat runs, not every such curve was filed as active; inconclusive = weak or mixed curves, or effect the other way; inactive = no such curve, though single readings can be large or run the other way; the % refers to the signal ratio; also: potency is read from the fitted curve at half-maximal effect)
Procedure, shortened: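 Reporter cells (ER-alpha-bla, HEK293 background) are conditioned overnight in stripped-serum medium (2% charcoal-stripped FBS). Compound and 17beta-estradiol exposure runs 18 hr at 37C, 5% CO2.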

[12] = qHTS assay to identify small molecule antagonists of the estrogen receptor alpha (ER-alpha) signaling pathway - cell viability counter screen (AID 743074; calls by dose curve;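 also: HEK293 cells carrying ER-alpha-UAS-bla reporter stimulated with 17beta-estradiol; nearly all actives have a fitted effect of over 45% in size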)
[13] = target: Estrogen receptor (Homo sapiens) (UniProt P03372); assay: qHTS assay to identify small molecule agonists of the estrogen receptor alpha (ER-alpha) signaling pathway (AID 743075; calls by dose curve;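 also: HEK293 GripTite cells with ER-alpha and UAS-driven beta-lactamase reporter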; also: potency is read from the fitted curve at half-maximal effect)
[14] = target: Estrogen receptor (Homo sapiens) (UniProt P03372); assay: qHTS assay to identify small molecule agonists of the estrogen receptor alpha (ER-alpha) signaling pathway using the BG1 cell line (AID 743079); conditions: BG1Luc4E2 cells, ERE-luciferase agonist, 22 h; activation: at 70.3 µM (top of the series); also: nearly all actives have a fitted effect of over 20% in size; also: potency is read from the fitted curve at half-maximal effect
[15] = qHTS assay to identify small molecule antagonists of the estrogen receptor alpha (ER-alpha) signaling pathway using the BG1 cell line (AID 743080; calls by dose curve;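 also: BG1 cells stimulated with 17beta-estradiol alongside compound; nearly all actives have a fitted effect of over 25% in size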; also: potency is read from the fitted curve at half-maximal effect)
Procedure, shortened: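 After 5 days in phenol-red-free 10% charcoal-stripped FBS medium, BG1-Luc-4E2 cells were seeded, left 24 h at 37 C, co-treated with compounds and 17beta-estradiol for 21.5 h, then assayed for viability and luciferase.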

Aromatase (Homo sapiens) = Aromatase (Homo sapiens) (UniProt P11511); assay: qHTS assay to identify aromatase inhibitors (AID 743083); also: nearly all actives have a fitted effect of over 55% in size; also: potency is read from the fitted curve at half-maximal effect
[16] = qHTS assay to identify small molecule antagonists of the thyroid receptor (TR) signaling pathway (AID 743065); also: nearly all actives have a fitted effect of over 55% in size; also: potency is read from the fitted curve at half-maximal effect
Procedure, shortened: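 GH3.TRE-Luc rat pituitary cells (two TREs driving luciferase) were dosed with compound, then stimulated with 1 nM T3 (final) for 23.5 h at 37 C. ONE-Glo luminescence was the read-out, with CellTiter-Fluor fluorescence as the cytotoxicity counter-screen.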

[17] = qHTS assay to identify small molecule antagonists of the estrogen receptor alpha (ER-alpha) signaling pathway using the BG1 cell line - cell viability counter screen (AID 743081);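 also: compound given together with 17beta-estradiol as the ER stimulus; nearly all actives have a fitted effect of over 45% in size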
[18] = qHTS assay for identifying genotoxic compounds that show differential cytotoxicity against isogenic chicken DT40 cell lines with known DNA damage response pathways - wild type cell line (AID 743012); also: nearly all actives have a fitted effect of over 60% in size
Procedure, shortened: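 Quantitative HTS on parental DT40 cells: 40 h compound treatment at 37 C/5% CO2, with viability then determined by CellTiter-Glo luminescence. Values serve as the DNA repair-proficient reference for differential cytotoxicity.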

Androgen receptor (Homo sapiens), sequence (P10275 whole entry, looked up): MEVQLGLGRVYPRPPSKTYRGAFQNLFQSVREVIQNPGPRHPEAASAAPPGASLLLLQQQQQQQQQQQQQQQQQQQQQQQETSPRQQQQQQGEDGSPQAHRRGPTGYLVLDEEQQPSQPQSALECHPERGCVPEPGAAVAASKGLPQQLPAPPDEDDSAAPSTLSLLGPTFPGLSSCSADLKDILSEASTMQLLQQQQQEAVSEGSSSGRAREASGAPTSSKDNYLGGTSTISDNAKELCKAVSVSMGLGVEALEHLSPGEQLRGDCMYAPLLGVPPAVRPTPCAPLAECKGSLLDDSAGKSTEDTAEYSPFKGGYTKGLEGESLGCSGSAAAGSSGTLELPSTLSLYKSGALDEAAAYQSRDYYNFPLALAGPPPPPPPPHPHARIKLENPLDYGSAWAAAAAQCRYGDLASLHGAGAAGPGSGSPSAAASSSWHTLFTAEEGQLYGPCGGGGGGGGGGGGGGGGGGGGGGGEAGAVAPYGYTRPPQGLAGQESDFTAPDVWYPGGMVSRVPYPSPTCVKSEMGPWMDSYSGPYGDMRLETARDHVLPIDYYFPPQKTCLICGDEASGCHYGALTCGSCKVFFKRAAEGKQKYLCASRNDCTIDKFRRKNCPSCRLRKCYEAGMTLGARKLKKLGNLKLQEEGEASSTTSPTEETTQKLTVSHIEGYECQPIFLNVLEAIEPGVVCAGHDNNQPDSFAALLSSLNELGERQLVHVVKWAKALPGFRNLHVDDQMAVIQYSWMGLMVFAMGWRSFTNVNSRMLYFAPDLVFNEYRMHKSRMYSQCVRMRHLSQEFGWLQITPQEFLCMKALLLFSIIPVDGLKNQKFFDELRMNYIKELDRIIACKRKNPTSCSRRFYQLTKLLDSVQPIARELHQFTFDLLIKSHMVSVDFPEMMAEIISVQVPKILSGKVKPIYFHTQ
Estrogen receptor (Homo sapiens), sequence (P03372 whole entry, looked up): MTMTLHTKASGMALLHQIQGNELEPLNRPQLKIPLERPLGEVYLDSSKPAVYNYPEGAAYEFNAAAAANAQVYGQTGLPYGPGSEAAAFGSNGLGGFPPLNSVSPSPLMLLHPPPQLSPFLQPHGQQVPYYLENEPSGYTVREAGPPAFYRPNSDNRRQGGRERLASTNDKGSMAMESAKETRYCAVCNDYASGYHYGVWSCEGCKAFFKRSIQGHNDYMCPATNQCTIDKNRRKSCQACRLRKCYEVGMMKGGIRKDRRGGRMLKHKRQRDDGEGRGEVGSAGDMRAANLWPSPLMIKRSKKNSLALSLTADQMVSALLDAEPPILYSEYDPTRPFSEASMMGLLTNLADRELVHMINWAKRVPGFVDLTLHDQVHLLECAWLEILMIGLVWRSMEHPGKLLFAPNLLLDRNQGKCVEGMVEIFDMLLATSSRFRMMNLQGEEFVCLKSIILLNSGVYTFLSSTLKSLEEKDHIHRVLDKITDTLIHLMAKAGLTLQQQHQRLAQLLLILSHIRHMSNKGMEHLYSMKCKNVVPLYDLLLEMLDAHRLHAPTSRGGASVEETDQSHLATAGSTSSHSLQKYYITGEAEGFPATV
Aromatase (Homo sapiens), sequence (P11511 whole entry, looked up): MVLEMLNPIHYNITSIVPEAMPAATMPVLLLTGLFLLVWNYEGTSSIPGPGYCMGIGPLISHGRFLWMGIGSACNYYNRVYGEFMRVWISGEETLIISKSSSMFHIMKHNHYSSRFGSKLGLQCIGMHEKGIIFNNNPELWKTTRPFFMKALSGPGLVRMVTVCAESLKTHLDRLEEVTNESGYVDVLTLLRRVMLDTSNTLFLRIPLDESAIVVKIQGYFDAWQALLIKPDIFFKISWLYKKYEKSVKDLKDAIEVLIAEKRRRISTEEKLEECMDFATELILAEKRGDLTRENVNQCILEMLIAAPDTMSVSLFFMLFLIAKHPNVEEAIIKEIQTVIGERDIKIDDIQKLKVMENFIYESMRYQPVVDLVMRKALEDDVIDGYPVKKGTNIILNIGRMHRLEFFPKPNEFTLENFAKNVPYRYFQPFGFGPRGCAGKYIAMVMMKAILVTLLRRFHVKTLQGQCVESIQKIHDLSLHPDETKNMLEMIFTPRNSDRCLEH

| Structure (SMILES) | Potency [1] | Potency [2] | Potency [3] | Potency [4] | outcome [5] | outcome [6] | Potency [7] | Potency [8] | Potency [9] | Potency [10] | Potency [11] | Potency [12] | Potency [13] | Potency [14] | Potency [15] | Potency (Aromatase (Homo sapiens)) | Potency [16] | activation [14] | Potency [17] | Potency [18] |
| --- | --- | --- | --- | --- | --- | --- | --- | --- | --- | --- | --- | --- | --- | --- | --- | --- | --- | --- | --- | --- |
| CC1=C2C[C@H]3[C@@H](CC=C4C[C@@H](O)CC[C@@]43C)[C@@H]2CC[C@]12O[C@@H]1C[C@H](C)CN[C@H]1[C@H]2C | inactive | 8.41 µM (active) | 29.8 µM (active) | inactive | inactive | inactive | inactive | inactive | inactive | inactive | inactive | inactive | inactive | inactive | inactive | inactive | – | – | – | – |
| CC[C@]1(O)CC[C@H]2[C@@H]3CCC4=CCCC[C@@H]4[C@H]3CC[C@@]21C | 3.01 µM (active) | 9.44 µM (active) | 13.3 µM (active) | inactive | – | – | inactive | – | inactive | – | – | inactive | 0.0005 µM [inconclusive] (active) | – | inactive | – | 8.41 µM (active) | 5.41% (active) | inactive | – |
| CSSC | inactive | – | inactive | inactive | – | – | inactive | – | – | inactive | – | inactive | – | – | – | – | inactive | – | inactive | inactive |
| CCCCCON=O | inactive | – | inactive | inactive | – | – | – | – | inactive | inactive | – | – | – | – | – | inactive | inactive | – | inactive | inactive |
| O=c1c2ccccc2c(=O)c2c1cc(Cl)c1[nH]c3c([nH]c12)c(Cl)cc1c(=O)c2ccccc2c(=O)c13 | inactive | – | inactive | inactive | – | – | inactive | – | inactive | inactive | inactive | inactive | inactive | inactive | inactive | inactive | – | – | inactive | – |
| O=C(N[C@@H]1N=C(c2ccccc2F)c2cccc3c2N(CC3)C1=O)c1cc2ccccc2[nH]1 | inactive | inactive | 21.1 µM (active) | inactive | – | – | – | – | inactive | inactive | – | – | – | – | – | – | 6.68 µM (active) | – | – | – |
| CCC(C)Br (stereo not drawn) | inactive | – | inactive | inactive | – | – | inactive | – | inactive | inactive | – | inactive | – | – | – | inactive | inactive | – | inactive | – |
| c1ccc(Nc2ccc(Nc3ccccc3)cc2)cc1 | inactive | 21.6 µM (active) | 24.2 µM (active) | – | – | – | inactive | – | – | inactive | 1.73 µM [inconclusive] (active) | inactive | – | 6.09 µM (active) | – | inactive | 9.65 µM (active) | – | inactive | – |
| c1ccc(N=NNc2ccccc2)cc1 | inactive | – | 63.3 µM (active) | inactive | – | – | – | – | – | inactive | 21.9 µM [inhibitor] (active) | inactive | inactive | 14.2 µM (active) and 54.5 µM (active) | 68.6 µM (active) | inactive | inactive | – | – | – |
| CCOP(=O)(OCC)Oc1nc(Cl)c(Cl)cc1Cl | inactive | – | 60.8 µM (active) | inactive | – | inactive | inactive | inactive | 60.8 µM (active) | inactive | – | – | 12.2 µM [inconclusive] (active) | – | 48.3 µM (active) | 27.1 µM (active) | 24.2 µM (active) | – | inactive | – |
| C=Cc1cccc(CCl)c1 | inactive | – | inactive | inactive | – | – | – | – | inactive | inactive | inactive | inactive | inactive | inactive | inactive | inactive | inactive | – | inactive | – |
| OCC(Br)CBr (stereo not drawn) | inactive | inactive | inactive | inactive | – | – | – | – | inactive | inactive | inactive | inactive | inactive | inactive | inactive | inactive | inactive | – | inactive | – |
